Shown are actives, neighbours in structure and some others; about 3.1% of the full set was active somewhere.
ARNT TACC3 PPI: disrupts binding between human ARNT and TACC3; Q9Y6A5; AlphaScreen His-ARNT PAS-B/GST-TACC3 binding, luminescence; TACC3 fragment carries E629A point mutation; inhibition, % at 9.99 µM; 390,000 tested, 0.66% active; AID 623870;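 active means mean inhibition of replicates at least 50% and at least half of replicates each reaching 50%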
HIF act: HIF pathway transcriptional activation; activation, % at 7.5 µM (by protocol); U2OS HRE-luciferase reporter, luminescence; normalized: DMSO 0%, desferrioxamine 100%; 300,000 tested, 0.32% active;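 active means mean activation of at least 10% of the iron chelator positive control signal, with at least half of replicates also reaching 10%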
HSF-1 act: increases HSF-1 driven luciferase reporter signal. NIH3T3-HGL HSF-1 luciferase reporter, MG132, 8 h; 100% = twice DMSO control signal. activation, % at 9 µM. 300,000 tested, 1.7% active. AID 504408;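 active means mean replicate activation of at least 50% with a set share of replicates each reaching 50%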
HSP90 inh: blocks HSP90-mediated luciferase refolding in reticulocyte lysate; Rabbit reticulocyte lysate, luciferase refolding luminescence, 3 h; inhibition, % at 5.6 µM; 290,000 tested, 0.91% active;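 active means inhibition above the screen-wide mean plus 3 SD, computed separately per campaign, cut at about 16% in these data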;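 further: inhibitors lower the luminescence because luciferase stays unfolded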
HSF1 inh: HSF1 inhibition | activity change, negative = inhibition, % at 7.5 µM (by protocol) | 300,000 tested, 0.77% active | NIH3T3-HGL HSE-luciferase, MG132-induced, luminescence 8 h; hits give low values;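 active means more than half of replicate wells show activity change below -50%, luminescence cut by over half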;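 further: luciferase reports HSF-1 transcriptional activity via heat shock element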
Of the large screens only hits and unclear results are named; the others gave an inactive call.

CN1CCN(c2ccc(-c3cccc(NC(=O)COc4ccc(Cl)cc4Cl)c3)nn2)CC1	HSF1 inh -54 (no result: HSP90 inh)
CS(=O)(=O)Nc1ccc2c(c1)[C@H]1C[C@H](CC(=O)NCc3ccccn3)O[C@H](CO)[C@H]1O2	none (no result: HIF act, HSF-1 act, HSP90 inh, HSF1 inh)
C[C@H](CO)N1C[C@H](C)[C@H](CN(C)C(=O)Nc2cc(F)ccc2F)Oc2cc(/C=C/c3ccccc3)ccc2S1(=O)=O	none (no result: HIF act, HSF-1 act, HSP90 inh, HSF1 inh)
Cc1noc(/C=C/c2ccco2)c1S(=O)(=O)N1CCC(C(=O)NCc2ccco2)CC1	HSF1 inh -72
O=C(NC1CCC1)[C@@H]1[C@@H](CO)[C@@H]2Cn3c(ccc(-c4cncnc4)c3=O)[C@@H]2N1C(=O)NC1CCCC1	none (no result: HIF act, HSF-1 act, HSP90 inh, HSF1 inh)
O=C(O)CCSc1nnc(-c2ccc3c(c2)OCO3)o1	HSP90 inh 16.1, HSF1 inh -52.1
CC1CN(C(=O)c2ccc(COc3ccc4ccccc4c3)o2)CC(C)O1 (configuration not stated)	none
COc1ccc(NC(=O)N[C@@H]2CC[C@@H](CCNC(=O)c3cc(Cl)cc(Cl)c3)O[C@@H]2CO)cc1	none (no result: HIF act, HSF-1 act, HSP90 inh, HSF1 inh)
Oc1cccc(C=NNc2ccccn2)c1	none (no result: HIF act, HSF-1 act, HSP90 inh, HSF1 inh)
CCN(CCCNC(=O)CCCCn1c(=O)[nH]c2ccccc2c1=O)c1ccccc1	HSF-1 act 74.4
Nc1c(-c2cccc(Cl)c2)cnc2c(-c3ccccc3)cnn12	HSF-1 act 64
CC1=CC(=O)C(C(C)C)=C/C1=N/OS(=O)(=O)c1ccccc1	HSF-1 act 83.0
CCC/C(=N/NC(=O)c1cccc(Cl)c1)c1ccccc1	HIF act 10
NC(=O)COC(=O)c1cc(=O)[nH]c2ccccc12	HSF1 inh -62.5
O=C(Nc1ccc(Cl)cc1)N[C@@H]1CC[C@@H](CCn2cc(-c3ccccc3F)nn2)O[C@H]1CO	none (no result: HIF act, HSF-1 act, HSP90 inh, HSF1 inh)
CN(C)C(=O)C[C@@H]1C[C@H]2c3cc(NS(=O)(=O)c4ccccc4)ccc3O[C@H]2[C@@H](CO)O1	none (no result: HIF act, HSF-1 act, HSP90 inh, HSF1 inh)
COc1ccccc1S(=O)(=O)N[C@H]1CC[C@H](CCNC(=O)C2CCC2)O[C@H]1CO	none (no result: HIF act, HSF-1 act, HSP90 inh, HSF1 inh)
O=C(NCC1CCCO1)C(=O)N/N=C/c1cc(Cl)ccc1O (configuration not stated)	ARNT TACC3 PPI 45.8
c1ccc(OCCSc2nnnn2-c2ccccc2)cc1	HSF-1 act 69
CCN1[C@@H]2c3cccc(=O)n3C[C@@H]2[C@@H](CO)[C@@H]1C(=O)N1CCc2ccccc2C1	none (no result: HIF act, HSF-1 act, HSP90 inh, HSF1 inh)
Cc1nc(SCC(=O)Nc2nc3ccccc3s2)c(C#N)c(C)c1C	HSP90 inh 68, HSF1 inh -92
CCCCNC(=S)N(Cc1ccco1)Cc1cc2cc3c(cc2[nH]c1=O)OCCO3	HSF-1 act 156
O=C(COC(=O)c1ccc2c(c1[N+](=O)[O-])C(=O)c1ccccc1C2=O)NC1CC1	HSF-1 act 124
CC(C)c1ccc(NC(=O)CNC(=O)Cn2cnc3ccccc3c2=O)cc1	HSF1 inh -83
CNC(=O)/C(C#N)=C/c1ccc(-c2ccc(OC)cc2[N+](=O)[O-])o1	HSF1 inh -89
CCC(C)(C)c1ccc(OC(=O)c2cccnc2Cl)cc1	HSF-1 act 59.1
COCCCNC(=O)CCCn1c(=O)[nH]c2ccccc2c1=O	none
CCn1cc(C(=O)NN)c(=O)c2cc(F)c(NC3CCCCC3)cc21	HSF-1 act 66
N#C/C(=C\c1ccc(OCc2ccc(Cl)cc2)cc1)C(=O)Nc1cccc(C(=O)O)c1	HSF-1 act 120
COc1ccc(/C(C)=N/NC(=O)c2cccc(S(=O)(=O)N3CCCC3)c2)c(O)c1	HIF act 33 (no result: HSP90 inh)
CCOc1cccc(-c2c(C(=O)N/N=C(\C)c3ccncc3)nnn2-c2nonc2N)c1	none
Cc1c(Cl)c(C(=O)NC2CCCC2)nn1C	HSF-1 act 60.7
COCC(=O)N(C)C[C@H]1Oc2cc(C#CCC3CCCC3)ccc2S(=O)(=O)N([C@H](C)CO)C[C@@H]1C	none (no result: HIF act, HSF-1 act, HSP90 inh, HSF1 inh)
O=C(/C=C/Sc1ccccc1)c1ccc(Cl)cc1	HSF-1 act 161
COc1ccc(CNC(=O)C[C@H]2C[C@H]3c4cc(NS(=O)(=O)c5ccc(F)cc5)ccc4O[C@H]3[C@H](CO)O2)cc1	none (no result: HIF act, HSF-1 act, HSP90 inh, HSF1 inh)
CC(=O)c1csc(COc2ccc(Cl)cc2)n1	HSF-1 act 61
COc1ccc(S(=O)(=O)/N=C2\C=C(Nc3ccc(O)cc3)C(=O)c3ccccc32)cc1	HSP90 inh 96, HSF1 inh -94
COc1cccc(NC(=O)C(OC(=O)/C=C/c2ccc3c(c2)OCO3)c2ccccc2)c1 (configuration not stated)	HSF-1 act 54
O=[N+]([O-])c1ccc(NN=Cc2ccc(O)cc2O)nc1	none (no result: HIF act, HSF-1 act, HSP90 inh, HSF1 inh)
O=C(CSc1ccc(F)cc1)Nc1ccc(C2SCCS2)cc1	HSF-1 act 59.8
O=C(N/N=C/c1cc2cc3c(cc2nc1Cl)OCO3)c1ccncc1	HIF act 345.2 (no result: ARNT TACC3 PPI)
O=C(N/N=C/c1ccccn1)c1cccc(NC(=O)c2ccccc2Cl)c1	ARNT TACC3 PPI 63
CCS(=O)(=O)N[C@H]1CC[C@@H](CC(=O)NCc2ccc(Cl)cc2)O[C@@H]1CO	none (no result: HIF act, HSF-1 act, HSP90 inh, HSF1 inh)
CC(=O)N(C)C[C@H]1Oc2cc(-c3cccnc3)ccc2S(=O)(=O)N([C@@H](C)CO)C[C@@H]1C	none (no result: HIF act, HSF-1 act, HSP90 inh, HSF1 inh)
CN(C)CC#Cc1ccc([C@@H]2[C@H]3CN(C(=O)C4CC4)CCCCN3[C@H]2CO)cc1	none (no result: HIF act, HSF-1 act, HSP90 inh, HSF1 inh)
COc1ccccc1N1CCN(Cc2cc(Br)c(O)c3ncccc23)CC1	HIF act 12.5, HSF1 inh -80.5 (no result: ARNT TACC3 PPI)
CN(C)C(=O)c1ccc(-c2ccc3c(c2)[C@H]2[C@H](CCN2C(=O)c2cnccn2)[C@@H](CO)N3)cc1	none (no result: HIF act, HSF-1 act, HSP90 inh, HSF1 inh)
C/C(=N\OC(=O)c1ccc(Br)cc1)c1ccccn1	none
CC(=O)N/N=C\c1ccccc1OC/C=C/c1ccccc1	none
CC(C)(C)c1csc(NC(=O)c2cccs2)n1	HSF-1 act 54.5
CCOc1ccccc1NC(=O)Cn1c(-c2ccc(Cl)cc2)noc1=O	HSF1 inh -65
Cc1ccc(OCc2ccc(C(=O)N3CCCC3)o2)cc1C	HSF-1 act 61.2
CC(=NNC(N)=O)C1=C(O)C(C(C)C)NC1=O (configuration not stated)	ARNT TACC3 PPI 60 (no result: HIF act, HSF-1 act, HSP90 inh, HSF1 inh)
COC(=O)C1=C(COc2ccccc2)NC(=O)NC1c1ccc(Cl)cc1 (configuration not stated)	HSF-1 act 53 (no result: ARNT TACC3 PPI, HSP90 inh)
COc1ccccc1OCCSc1nnnn1-c1ccc(C)cc1	none (no result: HSP90 inh)
Cc1ccn2c(c1)nc(=S)n2C(=O)c1ccccc1	none
COc1cccc(-c2c(C(=O)N/N=C(\C)c3ccc(Cl)s3)nnn2-c2nonc2N)c1	HSF-1 act 56
Cc1ccccc1N(C(=O)c1csnn1)C(C(=O)NC(C)(C)C)c1ccncc1 (configuration not stated)	HSF-1 act 93
CC(C)C(=O)Nc1ccc(-c2nc3ccccc3c(=O)o2)cc1	ARNT TACC3 PPI 16
CCOC(=O)c1c(C)n(CCOc2ccccc2)c2ccc(O)cc12	HSF-1 act 69
COC(CNC(=O)C1CCCN(S(=O)(=O)c2c(C)noc2/C=C/c2cccs2)C1)OC (configuration not stated)	HSF-1 act inconclusive, HSP90 inh 17
Cc1ccc(C)c2[nH]c(=O)c(CN(Cc3cccs3)C(=S)NCc3ccco3)cc12	HSF-1 act 77
CN(C(=O)CN1C(=O)S/C(=C\c2ccccc2)C1=O)C1CCS(=O)(=O)C1 (configuration not stated)	HSF1 inh -86

Screening results from PubChem.
